# Laboratory results published in PubChem BioAssay (EPA / NIEHS).
# Several values for one entry are separate records, joined by “and”; a condition that tells them apart may be missing. Identical values can stand only once. Activity calls are given as the source filed them. Rule for the calls: active = hit-call score of the fitted dose curve at least 0.9, where 1 is the maximum; inconclusive = response in the unintended direction; inactive = score below 0.9.
# System: Thyroperoxidase (TPO), gene 54314
# Assay: CCTE_Simmons_AUR_rTPO: CCTE's Amplex UltraRed Assay for Thyroperoxidase (TPO) Inhibition, Simmons Lab (AID 2283662);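 for AC50: potency for loss of signal meaning inhibition of peroxidase activity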
# Experimental: CCTE_Simmons_AUR_rTPO is a biochemical, single-readout assay that uses microsomes from rat thyroid gland in a tissue-based cell-free assay. Measurements were taken 0.5 hour after chemical dosing in a 384-well plate.CCTE_Simmons_AUR_rTPO is the assay component measured from the CCTE_Simmons_AUR_rTPO assay. It is designed to make measurements of thyroperoxidase (TPO) activity as detected with fluorescence intensity signals using the Amplex UltraRed technology as a form of enzyme activity reporter.Data from the assay component CCTE_Simmons_AUR_rTPO was analyzed at the endpoint, CCTE_Simmons_AUR_rTPO, in the positive analysis fitting direction relative to DMSO as the negative control and baseline of activity. Using a type of enzyme reporter, the Amplex UltraRed assay, loss-of-signal activity can be used to understand decreased peroxidase activity in the presence of excess […]. To generalize the intended target to other relatable targets, this assay endpoint is annotated to the oxidoreductase intended target family, where the subfamily is peroxidase.
# As described previously (Paul et al., 2014), the AUR substrate was repurposed to detect peroxidase (ie, TPO) activity in the presence of excess H2O2 for the AUR-TPO assay. The reaction profile for the 384-well format AUR-TPO assay is scaled to an 80 ul assay volume containing 25 uM AUR, 300 uM H2O2, and 5 ug microsomal protein in 200 mM phosphate buffer. The assay concentration of thyroid microsomal protein was approximately […]. First, rat microsomes containing TPO and diluent 200mM potassium phosphate buffer were added to opaque, black 384-well plates (Greiner, BioExpress; Kaysville, Utah) using an automated liquid handler (BioTek MicroFlo; Winooski, Vermont) with a plastic 5 ul tubing cassette. Similarly, AUR was added next by automated liquid handling. Test compounds were administered using a HDRT as described earlier to achieve a 0.5% final DMSO concentration. Finally, H2O2 (300 uM, final concentration) was then added by the BioTek MicroFlo to initiate the reaction. Microplates were incubated at 37C in the dark for 30min. Plates were then shaken on a fluorescence plate reader (FLUOStar Optima, BMG LabTech; GmbH, Germany), and endpoint fluorescence (top read) was measured using 10 flashes per well at 544/590nm excitation/emission. Three biological replicates of technical singles were run for every chemical concentration tested. A titrated range of MMI served as a positive control for TPO inhibition on each plate of the AUR-TPO screening campaign. Test chemicals were administered as a titrated series of 8 concentrations from 5 nM up to 87.5 uM [final] for 30 minutes prior to single endpoint detection. Dimethylsulfoxide [DMSO] was used as the vehicle control. Methimazole [MMI] was used as the positive control and was administered as a titrated series of 8 concentrations from 1 nM up to 271 uM [final].
Structure (SMILES),AC50,outcome
CCCSP(=O)(OCC)SCCC,19.4 µM (active),–
CCC(=O)Nc1ccc(Cl)c(Cl)c1,36 µM (active),–
CSC1=N[C@@](C)(c2ccccc2)C(=O)N1Nc1ccccc1,25.7 µM (active),–
CCOP(=S)(OCC)Oc1ccc([N+](=O)[O-])cc1,15.5 µM (active),–
CCOP(=S)(OCC)Oc1cc(C)nc(C(C)C)n1,14.4 µM (active),–
CCCOCC(=Nc1ccc(Cl)cc1C(F)(F)F)n1ccnc1,–,inactive
COP(=O)(OC)SCn1c(=O)oc2cc(Cl)cnc21,7.84 µM (active),–
CCOP(=O)(NC(C)C)Oc1ccc(SC)c(C)c1 (stereo not drawn),–,inactive
C=C(C)[C@H]1Cc2c(ccc3c2O[C@@H]2COc4cc(OC)c(OC)cc4[C@@H]2C3=O)O1,26.5 µM (active),–
CC1(C(=O)Nc2ccc(O)c(Cl)c2Cl)CCCCC1,–,inactive
O=c1ccc(=O)[nH][nH]1,–,inactive
CCC(=NOC/C=C/Cl)C1=C(O)CC(C2CCOCC2)CC1=O (stereo not drawn),–,inactive
S=C1NCCN1,6.05 µM (active),–
CN(C)[C@@H]1C(=O)C(C(N)=O)=C(O)[C@@]2(O)C(=O)C3=C(O)c4c(O)cccc4[C@@](C)(O)[C@H]3[C@H](O)[C@@H]12,17.5 µM (active) and 10.5 µM (active) and 15.5 µM (active),–
CCOC(=O)CC(SP(=O)(OC)OC)C(=O)OCC (stereo not drawn),29.2 µM (active),–
CCOP(=S)(OCC)OC(Cl)C(Cl)(Cl)Cl (stereo not drawn),3.97 µM (active),–
N#CSCSC#N,2.75 µM (active),–
COP(=O)(NC(C)=O)SC (stereo not drawn),31.8 µM (active),–
C#CCC1=C(C)C(OC(=O)C2C(C=C(C)C)C2(C)C)CC1=O (stereo not drawn),40.2 µM (active),–
CCCSP(=O)(OCC)Oc1ccc(Br)cc1Cl (stereo not drawn),15.6 µM (active),–
CCOP(=S)(OCC)Oc1ccc2c(C)c(Cl)c(=O)oc2c1,38.5 µM (active),–
CCOP(=S)(Oc1cnc(C(C)(C)C)nc1)OC(C)C (stereo not drawn),36.2 µM (active),–
CCOP(=O)(SC(C)CC)N1CCSC1=O (stereo not drawn),43.8 µM (active),–
